From PubChem
Most compounds without a hit are left out; they make up all but 1.7% or so of the library.
TRPML1 agonist: activates the human TRPML1 channel. 0.12% of 410,000 active. AID 624414. TRPML1-expressing cells, Ca2+ dye fluorescence, FDSS. activation, % (concentration not given with the values). Q9GZU1; in the data active = activation above about 50%; inconclusive = mostly about 30% to 49%; note: 0% is about no effect
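In this qHTS format, compounds were pin-transferred onto Ca8-dye-loaded TRPML1-DL cells induced with Tet overnight, and intracellular Ca2+ fluorescence was recorded kinetically for 110 s after a 10 s baseline. A subsequent 4uM final 54-4 (EC80) addition followed by a second 110 s read served as the antagonist phase.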
KCNH2 WT inh: KCNH2 (human, wildtype) channel inhibition | 0.37% of 340,000 active | AID 720551 | activity change, % at 1.84 µM | Q12809 | U2OS, BacMam KCNH2, thallium flux FluxOr; hits give low values;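 active = maximum activity change below -70%; inconclusive = maximum activity change between -70% and -50%; inactive = maximum activity change above -50%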; note: % is set by controls: 0 for no effect and ±100 for the full control effect
Target sequence (Q12809 whole entry, looked up): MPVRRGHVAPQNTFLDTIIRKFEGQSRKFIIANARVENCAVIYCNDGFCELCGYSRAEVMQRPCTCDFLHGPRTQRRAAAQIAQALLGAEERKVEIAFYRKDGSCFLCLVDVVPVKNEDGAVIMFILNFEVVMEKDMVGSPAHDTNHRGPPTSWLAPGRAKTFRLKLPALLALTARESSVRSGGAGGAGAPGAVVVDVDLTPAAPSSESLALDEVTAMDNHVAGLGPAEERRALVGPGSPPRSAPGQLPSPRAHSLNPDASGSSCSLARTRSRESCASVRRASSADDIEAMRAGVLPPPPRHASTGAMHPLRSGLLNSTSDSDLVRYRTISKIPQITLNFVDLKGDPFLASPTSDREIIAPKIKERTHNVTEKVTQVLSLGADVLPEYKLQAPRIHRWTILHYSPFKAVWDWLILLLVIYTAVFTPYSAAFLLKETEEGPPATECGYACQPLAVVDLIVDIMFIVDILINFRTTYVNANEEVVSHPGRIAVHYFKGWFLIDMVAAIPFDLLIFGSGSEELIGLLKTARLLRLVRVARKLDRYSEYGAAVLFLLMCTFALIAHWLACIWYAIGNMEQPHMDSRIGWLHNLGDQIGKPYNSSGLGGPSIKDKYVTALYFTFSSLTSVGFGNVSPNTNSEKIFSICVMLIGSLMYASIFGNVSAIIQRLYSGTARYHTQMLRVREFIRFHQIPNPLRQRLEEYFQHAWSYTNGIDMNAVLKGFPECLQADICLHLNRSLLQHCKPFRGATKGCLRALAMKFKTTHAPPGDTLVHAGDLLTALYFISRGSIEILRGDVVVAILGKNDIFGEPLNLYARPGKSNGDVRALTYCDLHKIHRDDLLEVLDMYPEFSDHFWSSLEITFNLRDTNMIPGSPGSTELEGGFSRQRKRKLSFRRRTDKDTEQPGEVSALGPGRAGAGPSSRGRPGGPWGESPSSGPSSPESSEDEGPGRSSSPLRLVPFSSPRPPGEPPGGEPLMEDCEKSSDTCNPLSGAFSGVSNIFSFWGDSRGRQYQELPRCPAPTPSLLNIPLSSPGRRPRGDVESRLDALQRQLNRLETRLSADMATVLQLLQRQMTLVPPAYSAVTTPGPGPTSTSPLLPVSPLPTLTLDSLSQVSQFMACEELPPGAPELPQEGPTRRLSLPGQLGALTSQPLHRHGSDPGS
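U2OS cells transduced with wild-type KCNH2 virus are loaded with FluxOr dye for 45 min, and thallium flux is measured in kinetic reads before and after stimulation buffer. Rate constants are normalized to DMSO controls.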
TRHR enhancer: allosterically enhances the human TRH receptor | P34981 | TRHR cells, fluo-8 calcium fluorescence, EC20 TRH enhancement | enhancement, % at 2 µM | 0.66% of 360,000 active | AID 493056; in the data active = enhancement above about 30%; note: 0% is about no effect
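TRHR-expressing cells loaded with fluo-8 calcium dye were read kinetically (ex 480/em 530) during compound addition, then stimulated with an EC20 of TRH (10 nM final). Enhancement of the Gq-mediated intracellular calcium response was scored.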
TRPML1 blocker: human mucolipin-1 channel inhibition; Q9GZU1; TRPML1-inducible cells, Ca2+ dye fluorescence, FDSS; hits give low values; inhibition of EC80 agonist-evoked calcium signal; activity change, negative = inhibition, % (concentration not given with the values); 0.02% of 390,000 active; AID 624415; in the data active = activity change below about -50%; inconclusive = between about -30% and that limit;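 note: stimulus is agonist 54-4 at its EC80 concentration; % is set by controls: 0 for no effect and ±100 for the full control effect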
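TRPML1-DL cells, Tet-induced overnight (~16 h, 37 °C) at 1,500 cells/well, were loaded with Ca8 no-wash dye plus quencher for 45-90 min at room temperature. Compounds were pinned during FDSS kinetic reading; agonist 54-4 at EC80 (4 uM final) then added.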
KCNH2 3.1 block: blocks the human KCNH2 3.1 channel isoform | U2OS KCNH2 3.1, thallium flux FluxOr; hits give low values | activity change, % (tested at about 1.8 µM) | 0.95% of 340,000 active;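 active = maximum activity change below -70%; inconclusive = maximum activity change from -70% to -50%; inactive = maximum activity change above -50%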;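 note: thallium influx rate constant from kinetic fluorescence after stimulation buffer; % is set by controls: 0 for no effect and ±100 for the full control effect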
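Channel expression came from 3.1 mutant virus (1.77 x 10^8 /mL) applied to suspended U2OS cells for 4 h. Flux was tracked with FluxOr dye plus Red40 quencher, and kinetic rate constants normalized to controls.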
TRHR agonist: agonists of human TRH receptor; TRHR cells, calcium flux fluo-8, FDSS agonist mode; activation, % at 2 µM; 0.18% of 360,000 active; in the data active = activation above about 30%; note: 0% is about no effect
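TRHR-expressing cells loaded with fluo-8 calcium dye; 23 nL library compound pin-transferred, kinetic FDSS fluorescence (Ex 480/Em 530) recorded about 180 s for agonist-induced calcium release, before a 10 nM TRH EC20 addition for potentiator mode.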
Numbers without * were called inactive; ! = repeats disagree.

Screening COc1ccc(NC(=O)c2cc(Cl)ccc2NC(=O)c2ccco2)c(OC)c1 returned TRPML1 agonist 3, KCNH2 WT inh -82*, TRHR enhancer -5, TRPML1 blocker 2, KCNH2 3.1 block -70* and TRHR agonist 0.
`COc1ccc(NC(=O)c2coc3ccccc23)cc1OC` gave TRPML1 agonist 0, KCNH2 WT inh -341*, TRHR enhancer 4, TRPML1 blocker -2, KCNH2 3.1 block -5 and TRHR agonist 0.
CC(=O)Nc1ccc(N=Cc2c(O)c(C(=O)Nc3ccccc3)cc3ccccc23)cc1 was read as TRPML1 agonist 30, KCNH2 WT inh -21, TRHR enhancer -1, TRPML1 blocker 14, KCNH2 3.1 block -17 and TRHR agonist 109*.
For Cc1c(C(=O)NCc2ccoc2)oc2ccc3c(c12)C(=O)CC(C)(C)O3 the results were TRPML1 agonist -1, KCNH2 WT inh 5, TRHR enhancer 3, TRPML1 blocker 7, KCNH2 3.1 block -7 and TRHR agonist -1.
For CCOC(=O)c1ccc(NC(=O)CC2C(=O)N(c3ccc(C)cc3)C(=O)N2C2CCCC2)cc1 (centres undefined) the results were TRPML1 agonist 2, TRHR enhancer -4, TRPML1 blocker -11 and TRHR agonist 1.
`C1CCN(c2nc3nonc3nc2N2CCCCC2)CC1` gave TRPML1 agonist 1, KCNH2 WT inh -14, TRHR enhancer 0, TRPML1 blocker -7, KCNH2 3.1 block 10 and TRHR agonist 0.
`CCc1c(C)nc2[nH]nc(-c3ccccc3C)n2c1=O` gave TRPML1 agonist -1, KCNH2 WT inh -1, TRHR enhancer 1, TRPML1 blocker 83, KCNH2 3.1 block -193* and TRHR agonist 0.
Screening N#C/C(=C\c1ccc(-c2ccc(S(=O)(=O)N3CCOCC3)cc2)o1)C(=O)NC1CC1 returned TRPML1 agonist -1, KCNH2 WT inh -1, TRHR enhancer -1, TRPML1 blocker 5, KCNH2 3.1 block 9 and TRHR agonist 0.
CC1(C)CCC(=NNC(N)=S)CC1 was read as TRPML1 agonist 1, KCNH2 WT inh 2, TRPML1 blocker -2 and KCNH2 3.1 block 4.
`C#CCOCCOCCOCCNc1nc(N2CCN(C(=O)[C@H]([C@@H](C)CC)n3cc([C@@H](N)CO)nn3)CC2)nc(N2CCN(C(=O)[C@H](CCCCN)n3cc([C@@H](N)C(C)CC)nn3)CC2)n1` (some centres undefined) gave TRPML1 agonist 0, KCNH2 WT inh -5, TRHR enhancer 1, TRPML1 blocker 29, KCNH2 3.1 block 3 and TRHR agonist 1.
`O=C(Nc1ccc(N2CCN(C(=O)c3ccccc3)CC2)cc1)c1cccs1` gave TRPML1 agonist 2, KCNH2 WT inh -136*, TRHR enhancer 9, TRPML1 blocker 80, KCNH2 3.1 block -177* and TRHR agonist -1.
For COc1cc(N(C)C)c(OC)cc1/C=C1\Cc2ccccc2C1=O the results were TRPML1 agonist 78*.
COc1ccc(Cl)cc1S(=O)(=O)Nc1cccc(-c2ccc(N3CCOCC3)nn2)c1 was read as TRPML1 agonist -1, TRHR enhancer 32*, TRPML1 blocker 2 and TRHR agonist 0.
CC(C)NCC(O)c1ccc(O)c(O)c1 (centres undefined) was read as TRPML1 agonist -1, KCNH2 WT inh 12, TRHR enhancer 36*, TRPML1 blocker 6, KCNH2 3.1 block 1 and TRHR agonist 0.
Cc1ccc(CNCC(O)(c2ccccc2)c2ccc(Cl)cc2)cc1 (centres undefined) was read as TRPML1 agonist 2, KCNH2 WT inh 30, TRHR enhancer 0, TRPML1 blocker -9 and TRHR agonist 1.
Screening O=C1OCC(CO)(CO)N=C1NNc1ccccc1Cl returned TRPML1 agonist 0, KCNH2 WT inh 1, TRHR enhancer 31*, TRPML1 blocker 13, KCNH2 3.1 block 13 and TRHR agonist 1.
`COc1ccc(OCc2cc(C(=O)N(C)C(C)c3ccon3)no2)c(Cl)c1` (centres undefined) gave TRPML1 agonist 0, KCNH2 WT inh -6, TRHR enhancer -7, TRPML1 blocker 10, KCNH2 3.1 block -22 and TRHR agonist 1.
For O=C(NCCCN1CCCC1)c1cc(Sc2ccc(F)cc2)nc2ccccc12 the results were TRPML1 agonist 1, KCNH2 WT inh 42, TRHR enhancer -5, TRPML1 blocker -5, KCNH2 3.1 block -78* and TRHR agonist 0.
C[C@@H]1[C@H](c2ccccc2)OCCS(=O)(=O)N1Cc1cccc(C(F)(F)F)c1 was read as TRPML1 agonist 0.
`COc1ccc(C(=O)Nc2ccc(C(=O)Nc3nccs3)cc2)cc1[N+](=O)[O-]` gave TRPML1 agonist 1, KCNH2 WT inh -93*, TRHR enhancer 4, TRPML1 blocker 3, KCNH2 3.1 block inconclusive and TRHR agonist 0.
For CC(=O)N1C(c2ccccc2O)C[C@]2(C)CC(=O)NC12 (some centres undefined) the results were TRPML1 agonist 0, KCNH2 WT inh -2, TRHR enhancer 36*, TRPML1 blocker 0, KCNH2 3.1 block -5 and TRHR agonist 1.
O=C(COc1ccccc1)OCc1cc(-c2ccco2)on1 was read as TRPML1 agonist 2, KCNH2 WT inh 2, TRHR enhancer -1, TRPML1 blocker -17, KCNH2 3.1 block -6 and TRHR agonist 0.
CCOc1ccc(NC(=O)N2CC3CCCN3c3ccccc32)cc1 (centres undefined) was read as TRPML1 agonist -1, TRHR enhancer -7, TRPML1 blocker -2 and TRHR agonist 1.
`O=C(NCCCN1CCOCC1)c1ccccc1N1C(=O)[C@@H]2Cc3c([nH]c4ccccc34)C(c3ccc(F)cc3)N2C1=O` (some centres undefined) gave KCNH2 WT inh -43, TRHR enhancer -2, KCNH2 3.1 block -82* and TRHR agonist 0.
`CC(=O)c1cccc(N(C(=O)c2ccco2)C(C(=O)NC2CCCC2)c2ccncc2)c1` (centres undefined) gave TRPML1 agonist 1, KCNH2 WT inh -115*, TRHR enhancer 6, TRPML1 blocker -5, KCNH2 3.1 block -9 and TRHR agonist 0.
Screening Cc1ccc(Cn2cnc3c(cnn3C(C)(C)C)c2=O)cc1F returned TRPML1 agonist 1 and TRPML1 blocker 20.
`COc1ccc(NC(=O)CN(c2ccccc2F)S(=O)(=O)c2ccc(C)cc2)c(OC)c1` gave TRPML1 agonist 1, KCNH2 WT inh 12, TRHR enhancer -3, TRPML1 blocker -3, KCNH2 3.1 block -3 and TRHR agonist 0.
